Assay outcomes deposited in PubChem BioAssay by National Center for Advancing Translational Sciences (NCATS).
SARS PLpro yeast: qHTS of Yeast-based Assay for SARS-CoV PLP | S. cerevisiae expressing SARS-CoV PLpro, growth rescue | Potency, µM (titrated, usually from 32.9 µM), most hits filed as activators | 0.19% of 330,000 active | AID 485353, 2010; calls by dose curve; note: nearly all actives have a fitted effect of over 55% in size
AmpC inh no detg: qHTS Inhibitors of AmpC Beta-Lactamase (assay without detergent); AmpC nitrocefin hydrolysis, absorbance 480 nm, 0.0001% Triton; Potency, µM (highest dose often 57.1 µM), hits mostly inhibitors; 0.52% of 330,000 active; AID 485341, 2010; note: nearly all actives have a fitted effect of over 20% in size
Target sequence (P00811 whole entry, looked up): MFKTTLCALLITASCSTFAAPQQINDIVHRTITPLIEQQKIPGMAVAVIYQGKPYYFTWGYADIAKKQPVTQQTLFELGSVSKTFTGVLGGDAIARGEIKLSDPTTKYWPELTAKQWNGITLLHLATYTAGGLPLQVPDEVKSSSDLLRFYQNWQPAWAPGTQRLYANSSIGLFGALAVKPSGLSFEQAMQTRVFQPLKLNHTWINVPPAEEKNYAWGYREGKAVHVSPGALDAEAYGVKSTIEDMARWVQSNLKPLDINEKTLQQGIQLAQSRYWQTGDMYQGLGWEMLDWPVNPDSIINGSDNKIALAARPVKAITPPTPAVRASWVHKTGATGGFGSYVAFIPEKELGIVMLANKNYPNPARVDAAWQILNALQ
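AmpC (5.3 nM in the dispensed reagent) in 20 mM phosphate pH 7.0 with 0.01% (detergent screen) or 0.0001% Triton X-100 was preincubated with compounds for 15 min at room temperature. Nitrocefin was then added from an 800 uM solution, and hydrolysis was followed at 480 nm.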
Sm TGR block: qHTS Assay for the Inhibitors of Schistosoma Mansoni Peroxiredoxins. Schistosoma mansoni thioredoxin glutathione reductase (TGR), Q962Y6. purified TGR, DTNB reduction, TNB absorbance 405 nm. Potency, µM (series often up to 114 µM), usual class: inhibitors. 3% of 360,000 active. AID 485364, 2010; note: nearly all actives have a fitted effect of over 60% in size
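Kinetic colorimetric format: TGR-catalysed, NADPH-driven DTNB reduction monitored via TNB absorbance. Enzyme dispensed at 20 nM; compound exposure 15 min at room temperature before reaction start.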
Pf growth 48h: Primary qHTS for delayed death inhibitors of the malarial parasite plastid, 48 hour incubation; 5.9% of 310,000 active; P. falciparum luciferase growth in erythrocytes, 48 h; Potency, µM (doses to about 28.7 µM), usual class: inhibitors
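In quantitative HTS format, infected erythrocytes bearing luciferase-reporter parasites were treated for a single generation at 37 C. Luminescence after adding detection reagent served as the growth measure.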
Pf growth 96h: Primary qHTS for delayed death inhibitors of the malarial parasite plastid, 96 hour incubation | 6.9% of 320,000 active | P. falciparum luciferase reporter growth, 96 h | Potency, µM (titrated, usually from 28.7 µM), usual class: inhibitors | AID 504834, 2011
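Parasite growth measured via integrated firefly luciferase reporter in P. falciparum. Infected erythrocytes at 2% hematocrit, 0.05% parasitemia final were treated 96 hours at 37 C under 5% CO2, and luminescence was read.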
AmpC inh detg: qHTS Inhibitors of AmpC Beta-Lactamase (assay with detergent); Potency, µM (highest dose often 114 µM), hits mostly inhibitors; AID 485294, 2010; AmpC hydrolysis of nitrocefin, absorbance 480 nm, 0.01% Triton; 0.041% of 370,000 active; note: nearly all actives have a fitted effect of over 25% in size
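AmpC (5.3 nM in the dispensed reagent) in 20 mM phosphate pH 7.0 with 0.01% (detergent screen) or 0.0001% Triton X-100 was preincubated with compounds for 15 min at room temperature. Nitrocefin was then added from an 800 uM solution, and hydrolysis was followed at 480 nm.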
A number is an active result; 0 = inactive; ? = inconclusive; - = no result given; ! = a repeat was not active; [ ] = dose if it differs, or a comment. The list is not random: actives were taken first. Their share in the collection is about 12%. Unless noted, calls come from the whole dose curve; as a rule, active = well fitted curve in the direction sought with a large enough effect; inconclusive = small, poorly fitted or top-dose-only effect, or another doubt; inactive = no such curve, though single readings can be large; an effect the other way counts as inactive or inconclusive.

SMILES	SARS PLpro yeast	AmpC inh no detg	Sm TGR block	Pf growth 48h	Pf growth 96h	AmpC inh detg
CCc1noc(C)c1C(=O)Nc1nc(-c2ccccc2)c(C(C)=O)s1	0	0	0	0	?	0
Cc1ccc(NC(=O)c2sc3nc4c(c(-c5ccco5)c3c2N)CCC4)cc1	0	0	0	?	2.3µM	0
CCOC(=O)C1=C(C)NC(C)=C(C(=O)OCC)C1C(=O)OCC(=O)N1CCc2ccccc21	0	0	0	10.4µM	-	?
O=C(C1CCN(Cc2ccccc2)CC1)N1CCCC1	0	0	0	0	-	0
CCOC(=O)c1c(C)[nH]c(N=Nc2ccc(C)cc2)c1C	0	0	0	0	-	0
Cc1cc(CNCc2cn(C)nc2-c2ccc(Oc3ccccc3)cc2)on1	0	0	0	?	11.7µM	0
O=C(NC(C(=O)c1ccccc1)N1CCOCC1)c1cccs1 (stereo unspecified)	0	0	0	0	12µM	0
Cc1ccc2c(Cl)cc(Cl)c(OCC(=O)N3CCCC3)c2n1	0	0	40µM	0	0	0
Cc1cccc(N=C2NC(=O)S/C2=C\c2ccco2)c1	0	?	0	0	?	0
CC(C)Cn1c(=O)c2sccc2n2c(CCCC(=O)NCC(C)c3ccccc3)nnc12 (stereo unspecified)	-	-	0	-	-	0
COc1ccccc1N1C(=O)NC(=O)/C(=C/c2ccc([N+](=O)[O-])s2)C1=O	0	0	5.62µM	0	0	0
N#CCc1ccc(NC(=O)c2ccc(CN3CCc4ccccc4C3)cc2)cc1	0	0	0	?	8.3µM	0
CCN1CCc2c(sc(NC(=O)c3ccc(S(=O)(=O)N4CCOCC4)cc3)c2C(N)=O)C1	0	0	0	?	?	0
NC(=S)N/N=C/c1c(O)c(Br)cc2oc3c(c12)CCCC3	0	0	0	3.29µM	?	0
CCC1COC(c2cccn2Cc2ccccc2Cl)=N1 (stereo unspecified)	0	0	0	0	12µM	0
CC(C)c1ccc(NC(=O)CN2C(=O)c3cccc4cccc2c34)cc1	-	-	0	-	-	0
CC(C)CN(C(=O)CN(C)CC(=O)Nc1ccc(Cl)c(C(F)(F)F)c1)c1c(N)n(CC(C)C)c(=O)[nH]c1=O	0	0	-	-	-	-
COc1ccc(C(=O)Cn2nnc(-c3ccccc3NC(=O)C3CCCCC3)n2)cc1	0	0	0	12µM	-	0
COc1cc2c(cc1OC)C(COc1ccccc1OC)N(C(=O)CC(C)C)CC2 (stereo unspecified)	-	-	0	-	-	0
CC(C)(C)NC(=O)NC(=O)CN1C(=O)NC(C)(c2ccccc2)C1=O (stereo unspecified)	0	0	0	0	0	0
O=C(OCc1nnc(-c2ccc([N+](=O)[O-])cc2)o1)C1CCN(C(=O)c2ccc(F)cc2)CC1	0	0	0	0	?	0
CCOC(=O)c1cnc2ccc(C)cc2c1Nc1ccc(N2CCOCC2)cc1	0	0	0	?	10µM	0
O=C(Cn1nnc(-c2ccc(F)cc2)n1)Nc1cccc(S(=O)(=O)N2CCCC2)c1	0	0	0	?	13µM	0
S=C(N/N=C/c1cccc2ccccc12)Nc1cccc(Cl)c1	0	0	0	?	2.9µM	0
CCN(CC)CCOc1ccc(/C(=C(/Cl)c2ccccc2)c2ccccc2)cc1	0	0	0	9.28µM!	9.28µM	?
SMILES	SARS PLpro yeast	AmpC inh no detg	Sm TGR block	Pf growth 48h	Pf growth 96h	AmpC inh detg
COC(=O)c1ccc2nc(NC(=O)C3CC3)sc2c1	0	0	0	0	0	0
O=C(CCCSc1ccccc1)Nc1ccc(Cl)c(S(=O)(=O)N2CCOCC2)c1	0	0	0	13µM	10µM	?
CCN1CCN(c2cc(C)c3cc(NC(=O)c4cccc(OC)c4)ccc3n2)CC1	0	0	0	?	2.1µM	0
O=C(CCC(=O)OCC(=O)c1ccc([N+](=O)[O-])cc1)Nc1ccccc1Cl	?	0	0	?	13µM	0
CCOC(=O)c1ccc(NC(=O)c2ccc(CN3CCc4ccccc4C3)cc2)cc1	0	0	0	?	0	0
CCN1CCN(c2ccc(S(=O)(=O)N3CCCCC3)cc2NC(=O)Cc2ccccc2)CC1	0	0	0	?	?	?
Cc1cc(C)nc(Sc2ccc([N+](=O)[O-])cc2[N+](=O)[O-])n1	0	0	0	5.86µM	0	0
COc1ccc2c(=O)c(C)c(-c3ccccc3)oc2c1CN(C)C	-	-	-	0	?	-
Cc1ccc(NC(=O)CN2C=NS(=O)(=O)c3ccccc32)cc1	-	-	0	-	-	0
O=C(Nc1cccc(Cl)c1N1CCCC1)c1ccc(Br)o1	0	0	0	0	-	?
CCCCNC(=O)N1CCN(Cc2ccc(F)cc2)CC1	0	0	-	0	0[5.75 µM]	0
O=C(c1cnn2c1NC(c1ccc(Br)cc1)CC2C(F)(F)F)N1CCN(C23CC4CC(CC(C4)C2)C3)CC1 (stereo unspecified)	0	0	0	3.7µM	8.3µM	0
Cc1cccc(N2C(N)=NC(N)=NC23CCCCC3)c1	0	0	0	2.08µM	?	0
COc1cc(Nc2cc(C)nc3nc(C)nn23)cc(OC)c1OC	0	0	0	9.28µM	0	?
Cc1ccc(N2CCN(S(=O)(=O)c3nnc(NC(=O)c4ccco4)s3)CC2)cc1	0	0	0	?	0	0
CC1(C)Cc2nc3sc4c(SCC(=O)O)ncnc4c3cc2CO1	0	0	0	0.828µM	?	0
O=C(Nc1nccs1)c1nc[nH]c1C(=O)N1CCN(c2ccccc2)CC1	0	0	-	-	-	-
CC1C(=O)N2CCCc3cc(NC(=O)C(=O)NCCc4ccccc4)cc1c32 (stereo unspecified)	0	0	0	?	13µM	0
CCOc1cc(NC(=O)c2cccs2)c(OCC)cc1NC(=O)c1ccccn1	0	0	0	0	?	0
CC1(C)CC(=O)CC2(C1)NCC(c1ccccc1)c1c2[nH]c2ccccc12 (stereo unspecified)	0	0	0	5.86µM	10.4µM	0
O=C(CCCSc1nc2ccccc2[nH]1)NCc1ccc(Cl)cc1	0	0	0	?	11.7µM	0
COC(=O)c1ccc(NC(=O)COc2ccc(C3C(C#N)=C(N)Oc4c3ccc3ccccc43)cc2OC)cc1 (stereo unspecified)	0	0	0	?	?	?
COC(=O)CN1C(c2ccc(OC)cc2)=Nc2ccc(Cl)cc2C1c1ccccc1 (stereo unspecified)	0	0	0	15µM	10µM	0
COc1ccc(C2=NC(C)(C)Cc3cc(OC)c(OC)cc32)cc1OC	0	0	0	0	?	0
CCOc1cc(C#N)c(NC(=O)c2ccc(OC)c(S(=O)(=O)N3CCN(c4ccccc4)CC3)c2)cc1OCC	-	-	0	-	-	0
C=CCNC(=S)NNC(=O)c1ccc(OCCCC)cc1	?	0	0	0	0	0
O=C(/C(=C/O)N=Nc1ccccc1)c1ccncc1	?	0	0	-	?	0
